Screening results as filed in PubChem.
SW480 rereplic – A quantitative high throughput screen for small molecules that induce DNA re-replication in SW480 colon adenocarcinoma cells; SW480 DNA re-replication, Hoechst DNA content imaging, 48 h; Potency, µM (series often up to 46.1 µM), for inactives: at the top dose re-replication activation, actives largely listed as activators; 340,000 tested, 1.8% active; further: potency means the concentration at half of the fitted maximal effect; % of control where 0% means no effect; nearly all actives have a fitted effect of over 55% in size
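250 cells/well; 23 nL cpd via pin tool; 48 hr, 37 C, 5% CO2; Hoechst 40 min; imager read of total nuclear intensity, ex 405/em 500-530 nm.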
RORg inh – qHTS for inhibitors of ROR gamma transcriptional activity; Drosophila S2 Gal4-RORgamma UAS-luciferase reporter, 20 h; Nuclear receptor ROR-gamma (Mus musculus), P51450; 310,000 tested, 5.4% active; Potency, µM (series often up to 53.6 µM), for inactives: at the top dose activity change, negative = inhibition, usual class: inhibitors; further: potency means the concentration at half of the fitted maximal effect; on the % scale 0 is the no-effect control and ±100 the full control effect; nearly all actives have a fitted effect of over 60% in size
Target sequence (P51450 whole entry, looked up, the tested form may be a part): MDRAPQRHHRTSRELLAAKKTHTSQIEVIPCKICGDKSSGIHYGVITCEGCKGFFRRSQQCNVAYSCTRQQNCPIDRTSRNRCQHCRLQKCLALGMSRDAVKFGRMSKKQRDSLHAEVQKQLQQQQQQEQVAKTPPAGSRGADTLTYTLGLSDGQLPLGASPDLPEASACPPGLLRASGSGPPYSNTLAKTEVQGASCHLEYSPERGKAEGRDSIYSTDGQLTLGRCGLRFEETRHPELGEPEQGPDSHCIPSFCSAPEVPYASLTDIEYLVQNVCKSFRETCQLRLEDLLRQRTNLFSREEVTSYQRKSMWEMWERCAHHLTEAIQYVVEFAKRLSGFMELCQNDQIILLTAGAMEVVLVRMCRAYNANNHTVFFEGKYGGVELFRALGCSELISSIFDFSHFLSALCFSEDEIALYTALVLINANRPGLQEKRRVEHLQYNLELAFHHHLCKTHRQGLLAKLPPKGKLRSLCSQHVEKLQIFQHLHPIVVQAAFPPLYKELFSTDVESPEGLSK
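Drosophila Schneider cells stably carrying a metallothionein-driven Gal4 DBD–ROR gamma fusion and a UAS-Photinus luciferase reporter were exposed to compound for 1 hr, then induced with copper sulfate (700 uM final) for 20 hr at ambient temperature before luminescence reading.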
MCF10A rereplic – A quantitative high throughput screen for small molecules that induce DNA re-replication in MCF 10a normal breast cells; 350,000 tested, 2.9% active; MCF 10A DNA re-replication, Hoechst nuclear intensity, 48 h; AID 624296, 2012; Potency, µM (doses to about 46.1 µM), for the others: at the highest dose activity, positive = re-replication, hits mostly activators; further: potency means the concentration at half of the fitted maximal effect; % of control where 0% means no effect; nearly all actives have a fitted effect of over 50% in size
VP16 counter – VP16 counterscreen qHTS for inhibitors of ROR gamma transcriptional activity. Drosophila S2 Gal4-VP16 UAS-luciferase, luminescence, 20 h. Potency, µM (series often up to 53.6 µM), inactives show at the highest dose activity, negative = inhibition, usual class: inhibitors. 310,000 tested, 3.5% active. AID 2546, 2010;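 further: Gal4-VP16 expression switched on by copper sulfate through the metallothionein promoter; potency means the concentration at half of the fitted maximal effect; on the % scale 0 is the no-effect control and ±100 the full control effect; nearly all actives have a fitted effect of over 50% in size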
IL1B secr inh – qHTS for Inhibitors of Inflammasome Signaling: IL-1-beta AlphaLISA Primary Screen; THP-1 LPS/ATP IL-1B secretion, AlphaLISA, 16 h; hits give low values; activity change, % at 57.5 µM; 360,000 tested, 4.7% active; in the data active means activity change below about -50%; inconclusive means mostly about -30% to -49%; further: on the % scale 0 is the no-effect control and ±100 the full control effect
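Secreted IL-1B measured by AlphaLISA bead assay after 16 h compound exposure of THP-1 cells; compounds (final up to 57.5 uM) added 1 h before LPS (250 ng/mL) and ATP (1.25 mM) stimulation; lower signal means less secretion.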
* = called active by the depositor; u = inconclusive; x = not tested or not shown; [ ] = dose if it differs, or a comment. Only some compounds are listed: those with a hit (about 11% of all), similar ones and a draw of the others. Unless noted, the call rests on the fitted dose curve; in most records, active means well fitted curve in the direction sought with a large enough effect; inconclusive means small, poorly fitted or top-dose-only effect, or another doubt; inactive means no such curve, though single readings can be large; an effect the other way counts as inactive or inconclusive.

SMILES	SW480 rereplic	RORg inh	MCF10A rereplic	VP16 counter	IL1B secr inh
Cc1ccc(C#CC[N+](C)(C)CC#Cc2ccccc2)cc1	-8%	-6%	16%	-15%	-77*
CC[C@]12c3[nH]c4cc(-c5ccco5)ccc4c3CCN1C(=O)[C@@H](CC(=O)NCCCOC)C[C@@H]2C(=O)N1CCN(C(=O)c2ccco2)CC1	-2%	x	u	x	-4
Cc1cc(C)n(CCC(=O)N/N=C/c2ccccc2O)n1	30%	1.3µM*	6%	1.3µM*	28
CCC(=O)N1CCN(c2ccccc2NC(=O)COc2ccc(C(C)C)cc2)CC1	2%	-7%	u	-11%	0
COc1ccc(/C=N/NC(=S)Nc2ccccc2)cc1COc1ccc(F)cc1	2%	0.35µM*	u	0.89µM*	4
COc1ccc(-c2ccc(CN3C(C(C)C)C(=O)N(Cc4cn(Cc5ccco5)nn4)CCS3(=O)=O)cc2)cn1 (stereo unspecified)	x	x	x	x	-25
CC(=O)N1c2ccc(S(=O)(=O)N3CCC(C(=O)NCc4ccccc4)CC3)cc2CC1C (stereo unspecified)	-8%	6%	9%	-2%	14
CCOC(=O)c1c(NC(=O)/C=C\C(=O)O)sc(C)c1-c1ccccc1	u	u	21µM*	26%	-99*
COc1cccc(F)c1C(C[N+](=O)[O-])c1c(N)n(C)c(=O)n(C)c1=O (stereo unspecified)	4.1µM*	7.1µM*	7.3µM*	11µM*	-100*
CCC(C)[C@H](NS(=O)(=O)c1ccc(C)cc1)C(=O)N1CCC(C(=O)N2CCC(C(=O)OC)CC2)CC1 (stereo partly specified)	13%	2%	26%	-15%	-6
CCOc1ccc(-c2nnc(SCc3nc4ccccc4[nH]3)n2N)cc1	12%	-42%	1%	7%	-64*
Cc1ccc(/C=N/NC(=O)c2ccccn2)s1	-11%	u	0%	22µM*	-8
Cc1cc(C)n(CCC(=O)N/N=C/c2ccc(O)cc2O)n1	7%	u	u	-10%	98
Cc1ccc(-n2cc(-c3ccccc3)[nH]c2=O)cc1F	-9%	31%	1%	3%	18
Cc1cccc(CN2C(=O)c3ccccc3Sc3ccc(C(=O)NCCN4CCOCC4)cc32)c1	3%	23%	u	3%	-68*
CCCCn1c(=N)n(CC(O)c2ccccc2)c2ccccc21 (stereo unspecified)	3%	16%	11%	-7%	-67*
CCOC(=O)N1CCN(C(=O)c2cc(-c3ccncc3)nc3ccccc23)CC1	18µM*	x	u	x	13
O=C(NCC1CCCO1)c1ccc2nc(N3CCCCC3)sc2c1 (stereo unspecified)	-9%	7.1µM*	7%	u	-6
COc1ccc(Cn2cc(C(=O)c3ccccc3)c(=O)c3cc(OC)ccc32)cc1	-8%	0%	0%	-2%	-12
COc1cccc(C(C)(O)c2nc(-c3ccc(F)cc3OC)cs2)c1 (stereo unspecified)	x	x	x	x	18
O=C(Cn1nc(-c2ccccc2)c2ccccc2c1=O)NCCO	-10%	-1%	-7%	2%	-3
O=c1c2sccc2[nH]c(=S)n1-c1ccccc1	-5%	u	-3%	3.5µM*	2
N#Cc1cnc(SCC(=O)Nc2ccccc2C(F)(F)F)nc1N	9%	7%	-3%	17%	-11
N#Cc1ccc(C(=O)OCC(=O)Nc2cccnc2Cl)cc1	-4%	x	-2%	x	23
Cc1c(N2C(=O)/C(=C/c3cccc4ccccc34)SC2=S)c(=O)n(-c2ccccc2)n1C	1%	x	-2%	x	-80*
SMILES	SW480 rereplic	RORg inh	MCF10A rereplic	VP16 counter	IL1B secr inh
CN(C)C(=O)CCc1ccc2c3c([nH]c2c1)[C@]1(C)[C@@H](C(=O)N2CCOCC2)C[C@H](CC(=O)NCc2cccc(C(F)(F)F)c2)C(=O)N1CC3	-2%	x	23%	x	-13
Cc1cccc(-c2ccc3[nH]c4c(c3c2)CCN2C[C@@H]([C@H](C)OC(=O)Nc3ccccc3C)[C@@H](N(C)C(=O)Nc3ccccc3C)C[C@@H]42)c1	x	x	x	x	-21
COc1cc([C@@H]2C[C@H]3CN(c4ccccc4)C(=O)[C@]34CCCN24)cc(OC)c1OC	-3%	0%	18µM*	3%	-22
O=C(COc1ccccc1)NCc1n[nH]c(=S)n1-c1ccccc1	0%	-28%	-2%	10%	-17
COC(=O)c1sc2ccccc2c1NC(=O)c1ccc(S(=O)(=O)N2CCCC(C)C2)cc1 (stereo unspecified)	-8%	-12%	8%	-8%	14
COc1ccc(OC)c(N(CC(=O)N2CCCC2)S(C)(=O)=O)c1	-3%	-6%	6%	-6%	-17
Cc1ccc(NC(=O)c2ccccc2NS(=O)(=O)c2ccc(F)cc2)cc1S(=O)(=O)N1CCCCC1	u	u	u	10µM*	-23
Nc1ccc2c(c1)C(=O)N(c1cccc3ccccc13)C2=O	20%	-16%[1.91 µM]	2%	9%	-11
CC(C)=CCC/C(C)=C/CNC(=O)C[C@H]1C[C@H](C(=O)N2CCCCC2)[C@@]2(C)c3[nH]c4cc(-c5ccco5)ccc4c3CCN2C1=O	u	x	u	x	-67*
CCOc1ccc(/C=C2\SC(=O)N(CCNC(=O)C3COc4ccccc4O3)C2=O)cc1OC (stereo unspecified)	-3%	u	u	-4%	-53*
CC1(C)C(C(=O)O)N2C(=O)CC2S1(=O)=O (stereo unspecified)	x	-5%	x	-4%	x
CC(=O)Nc1ccn(C2CC3OCC(NC(=O)C(NC(=O)OC(C)(C)C)C(C)OCc4ccccc4)C3O2)c(=O)n1 (stereo unspecified)	x	-19%	x	-5%	x
CNC(=O)C1CCC(=O)N1Cc1ccccc1Cl (stereo unspecified)	-2%	8%	10%	8%	7
CC(C)(C)c1ccc(C(=O)NNC(=S)NC(=O)c2cccnc2)cc1	15µM*	2.8µM*	9%	u	83
O=C(N/N=C/c1ccc(N2CCCCC2)o1)c1ccccc1	u	5µM*	23µM*	5µM*	-96*
Cc1cccc(C)c1N1C(=O)c2ccccc2NC(=O)C1C(=O)NCCc1ccccc1 (stereo unspecified)	x	x	x	x	16
CCc1nc(N2CCN(C(=O)c3ccccc3)CC2)c2c3c(sc2n1)CCCC3	0%	-3%	u	-15%	-78*
COCCNC(=S)N/N=C/c1ccc(-c2ccc([N+](=O)[O-])cc2)o1	1%	4.5µM*	u	10µM*	16
O=C(NCCCn1ccnc1)c1cc(Cl)cc(Cl)c1	0%	3%	u	-8%	-11
O=C(Cn1ncc(Cl)c(Cl)c1=O)NCC1CCCCC1	u	u	5.8µM*	u	-103*
Oc1c(CN2CCCCC2)cc(Br)c2cccnc12	u	4µM*	23µM*	1µM*	106
